Calls of active or inactive are those of the source. Unless noted, no rule for the calls is given here.
How the values were obtained:
[1] = compounds binding Alexa647 anti-His antibody – biochemical, small-molecule microarray, 635 nm fluorescence, artefact control for SMM control protein annotation, primary screen (AID 1128); settings: higher = more signal;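 also: score merges feature fluorescence with signal-to-noise for each printed compound spot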
[2] = system: Human papillomavirus type 1a E7 protein (residues 1-88); experiment: HPV1a E7 small-molecule binders, primary screen, biochemical, small-molecule microarray, residues 1-88, 635 nm (AID 1129); settings: small-molecule microarray binding, fluorescence 635 nm; higher = more signal
[3] = target: Focal adhesion kinase 1 (Homo sapiens) (UniProt Q05397); experiment: PTK2 protein binding on printed compound slides – biochemical, small-molecule microarray, 635/667 nm fluorescence, BSA, DTT, primary screen (AID 1130); settings: 635 nm fluorescence, higher = more signal;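 also: composite of spot emission at 667 nm and signal to noise over triplicate slides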
[4] = system: Fibrinogen (Alexa647-labelled); experiment: Alexa647-fibrinogen binding to printed small molecules – biochemical, small-molecule microarray, 635/667 nm fluorescence, artefact control for SMM control-protein annotation, profiling panel (AID 1131); settings: fibrinogen-A647 binding fluorescence, higher = more signal;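 also: z-score merges 667 nm fluorescence with per-spot signal-to-noise over triplicate slides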
[5] = target: Follistatin (Homo sapiens) (UniProt P19883); experiment: FST protein binding to printed compounds – biochemical, small-molecule microarray, 635/667 nm fluorescence, primary screen (AID 1132); settings: 635 nm fluorescence, higher = more signal
[6] = target: Fibroblast growth factor 2 (Homo sapiens) (UniProt P09038); experiment: basic fibroblast growth factor binding to printed compounds – biochemical, small-molecule microarray, 635/667 nm fluorescence, primary screen (AID 1133); settings: FGF2, fluorescence 635/667, higher = more signal
[7] = JC-1 mitochondrial potential readout, lung cancer cells – cell-based, A549, JC-1 fluorescence, basal, 24 h, 100 nL, profiling panel (AID 1138); settings: higher = more signal;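 also: A549 lung adenocarcinoma cells under basal conditions with no added stimulus; test concentration not given here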
[8] = system: Lefty1; experiment: Lefty1 protein binding to printed compounds – biochemical, small-molecule microarray, 635/667 nm fluorescence, primary screen (AID 1139); settings: fluorescence 635/667, higher = more signal
[9] = system: wheat germ agglutinin (Triticum aestivum), Alexa647-labelled; experiment: Alexa647-WGA lectin binding to printed small molecules – biochemical, small-molecule microarray, 635/667 nm fluorescence, artefact control for SMM control-protein annotation, profiling panel (AID 1140); settings: WGA-A647 binding, 635 nm fluorescence, higher = more signal;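 also: score merges 667 nm feature emission with signal to noise over triplicate slides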
[10] = target: Luciferin 4-monooxygenase (Photinus pyralis) (UniProt P08659); experiment: inhibition of purified Photinus pyralis luciferase – biochemical, luminescence, purified enzyme, 2006 set, primary screen (AID 1141); settings: purified firefly luciferase, SteadyGlo luminescence, 30 min; higher = more signal, called active from +8 up or from −8 down;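 also: cell-free assay with purified firefly luciferase at 100 ng per well in PBS; test concentration not given here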
[11] = system: Wnt5a (protein binding on small-molecule microarray); experiment: small molecules binding Wnt5a protein – biophysical, small-molecule microarray, 635/667 nm fluorescence, primary screen (AID 1142); settings: 635 nm fluorescence, higher = more signal;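 also: fluorescence read at 667 nm with signal to noise per printed feature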
[12] = ATP-based viability of Huh7 replicon cells – cell-based, CellTiter-Glo luminescence, basal, 48 h, cytotoxicity control for HCV replication inhibitor project, primary screen (AID 1143); settings: higher = more signal, called active from +8 up or from −8 down;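 also: Huh7 hepatoma cells carrying a hepatitis C replication reporter with no stimulus; test concentration not given here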
[13] = Pseudomonas biofilm growth suppression – PAO1 strain, BacTiter-Glo luminescence, LB-PBS, primary screen (AID 1144); settings: P. aeruginosa PAO1 biofilm, 12 h, higher = more signal
[14] = basal CRE-LacZ reporter activity in PC12 – cell-based, unstimulated, primary screen (AID 1145); settings: no forskolin, luminescence, 4.5 h, higher = more signal, called active from +8 up or from −8 down
[15] = forskolin-driven CRE-LacZ activity in PC12 – cell-based, CRE-LacZ reporter, forskolin-stimulated, primary screen (AID 1146); settings: luminescence, 4.5 h, higher = more signal, called active from +8 up or from −8 down;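 also: PC12 cells with 6xCRE LacZ reporter stimulated by forskolin 10 µM; beta-galactosidase reporter signal reflecting CREB driven transcription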
[16] = target: Streptavidin (Streptomyces avidinii) (UniProt P22629); experiment: compounds binding control protein streptavidin – biophysical, small-molecule microarray, 635/667 nm fluorescence, artefact control for SMM compound annotation, primary screen (AID 1147); settings: higher = more signal;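 also: signal reflects streptavidin binding to arrayed compounds as a control protein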
[17] = probe aInhba binding on compound microarray – biochemical, small-molecule microarray, 635/667 nm fluorescence, primary screen (AID 1148); settings: higher = more signal;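 also: score merges 667nm spot fluorescence with signal-to-noise for antibody binding to printed compounds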
[18] = target: Torsin-1A (Homo sapiens) (UniProt O14656); experiment: TOR1A wild-type binding on microarray – cell lysate, small-molecule microarray, lysate, 635/667 nm, primary screen (AID 1149); settings: COS7 hTOR1A-WT lysate, 635 nm fluorescence, higher = more signal
[19] = target: Torsin-1A (Homo sapiens) (UniProt O14656); experiment: torsin A mutant lysate binding on microarrays – cell lysate, small-molecule microarray, COS7 lysate, 635/667 nm fluorescence, primary screen (AID 1150); settings: COS7 hTOR1A mutant lysate, 635 nm fluorescence, higher = more signal;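 also: score pools 667 nm emission and signal to noise measuring lysate protein binding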
[20] = system: Sonic hedgehog protein (Shh); experiment: Sonic hedgehog microarray binding compounds – biochemical, small-molecule microarray, 635/667 nm fluorescence, primary screen (AID 1151); settings: 635 nm fluorescence, higher = more signal;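 also: Shh protein binding to compounds spotted on small-molecule microarray slides; score combines spot fluorescence intensity with signal-to-noise across triplicate slides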

Chain of Fibroblast growth factor 2 (Homo sapiens) (P09038 whole entry, looked up): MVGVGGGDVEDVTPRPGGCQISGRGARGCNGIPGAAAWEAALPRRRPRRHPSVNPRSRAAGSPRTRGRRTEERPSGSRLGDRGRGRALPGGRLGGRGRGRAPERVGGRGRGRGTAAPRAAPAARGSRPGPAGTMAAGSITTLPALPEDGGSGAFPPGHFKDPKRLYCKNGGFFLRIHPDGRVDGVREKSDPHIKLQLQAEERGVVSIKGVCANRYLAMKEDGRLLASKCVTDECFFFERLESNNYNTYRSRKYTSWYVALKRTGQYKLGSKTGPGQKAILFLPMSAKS
Chain of Follistatin (Homo sapiens) (P19883 whole entry, looked up): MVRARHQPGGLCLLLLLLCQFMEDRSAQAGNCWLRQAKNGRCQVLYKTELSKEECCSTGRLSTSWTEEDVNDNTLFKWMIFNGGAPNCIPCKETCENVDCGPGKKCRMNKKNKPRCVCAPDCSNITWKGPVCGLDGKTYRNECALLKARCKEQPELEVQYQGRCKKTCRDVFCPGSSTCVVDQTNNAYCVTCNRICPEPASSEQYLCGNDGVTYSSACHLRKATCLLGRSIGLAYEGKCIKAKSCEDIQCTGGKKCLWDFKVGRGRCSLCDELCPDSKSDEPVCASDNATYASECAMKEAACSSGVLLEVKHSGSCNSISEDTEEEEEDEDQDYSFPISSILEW
Chain of Luciferin 4-monooxygenase (Photinus pyralis) (P08659 whole entry, looked up): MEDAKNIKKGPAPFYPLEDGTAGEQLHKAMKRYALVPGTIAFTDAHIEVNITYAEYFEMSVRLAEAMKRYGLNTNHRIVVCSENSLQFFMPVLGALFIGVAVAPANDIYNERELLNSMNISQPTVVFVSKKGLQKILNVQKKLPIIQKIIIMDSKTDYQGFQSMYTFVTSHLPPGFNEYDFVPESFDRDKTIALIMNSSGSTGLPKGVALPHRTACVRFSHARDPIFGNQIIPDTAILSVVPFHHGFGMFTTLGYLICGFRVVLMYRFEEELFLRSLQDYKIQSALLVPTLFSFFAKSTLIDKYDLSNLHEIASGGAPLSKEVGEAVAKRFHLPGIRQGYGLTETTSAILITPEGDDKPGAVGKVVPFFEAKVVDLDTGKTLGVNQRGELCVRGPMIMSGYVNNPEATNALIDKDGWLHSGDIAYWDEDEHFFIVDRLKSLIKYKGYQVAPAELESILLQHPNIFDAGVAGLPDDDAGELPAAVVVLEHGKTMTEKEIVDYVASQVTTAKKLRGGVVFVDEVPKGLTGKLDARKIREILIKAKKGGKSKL
Chain of Focal adhesion kinase 1 (Homo sapiens) (Q05397 whole entry, looked up): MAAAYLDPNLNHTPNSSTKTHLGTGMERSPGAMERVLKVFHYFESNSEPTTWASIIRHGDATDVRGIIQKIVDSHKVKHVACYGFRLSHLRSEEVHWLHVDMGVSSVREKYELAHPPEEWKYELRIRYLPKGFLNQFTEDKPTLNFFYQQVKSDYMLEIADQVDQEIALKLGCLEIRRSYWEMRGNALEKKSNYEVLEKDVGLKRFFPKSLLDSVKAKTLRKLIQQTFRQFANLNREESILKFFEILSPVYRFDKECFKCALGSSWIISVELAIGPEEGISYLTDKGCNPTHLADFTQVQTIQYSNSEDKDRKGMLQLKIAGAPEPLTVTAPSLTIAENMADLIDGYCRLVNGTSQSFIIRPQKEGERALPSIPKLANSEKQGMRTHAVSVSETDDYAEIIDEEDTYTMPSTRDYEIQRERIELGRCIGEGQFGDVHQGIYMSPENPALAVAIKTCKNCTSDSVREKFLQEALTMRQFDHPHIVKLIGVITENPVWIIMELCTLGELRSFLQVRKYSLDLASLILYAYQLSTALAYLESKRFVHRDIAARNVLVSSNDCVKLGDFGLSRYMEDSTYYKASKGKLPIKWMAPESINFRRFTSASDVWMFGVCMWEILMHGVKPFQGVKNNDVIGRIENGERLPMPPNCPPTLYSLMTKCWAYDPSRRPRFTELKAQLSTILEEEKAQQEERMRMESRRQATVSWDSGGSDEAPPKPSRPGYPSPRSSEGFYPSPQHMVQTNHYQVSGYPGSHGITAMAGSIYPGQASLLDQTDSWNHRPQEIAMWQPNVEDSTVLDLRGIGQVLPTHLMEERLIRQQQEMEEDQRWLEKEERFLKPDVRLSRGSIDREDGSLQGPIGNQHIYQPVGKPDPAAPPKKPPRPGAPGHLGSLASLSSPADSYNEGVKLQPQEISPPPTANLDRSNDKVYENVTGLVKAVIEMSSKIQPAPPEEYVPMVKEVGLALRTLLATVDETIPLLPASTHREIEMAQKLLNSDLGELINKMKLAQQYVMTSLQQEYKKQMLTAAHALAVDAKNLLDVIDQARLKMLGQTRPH
Chain of Torsin-1A (Homo sapiens) (O14656 whole entry, looked up): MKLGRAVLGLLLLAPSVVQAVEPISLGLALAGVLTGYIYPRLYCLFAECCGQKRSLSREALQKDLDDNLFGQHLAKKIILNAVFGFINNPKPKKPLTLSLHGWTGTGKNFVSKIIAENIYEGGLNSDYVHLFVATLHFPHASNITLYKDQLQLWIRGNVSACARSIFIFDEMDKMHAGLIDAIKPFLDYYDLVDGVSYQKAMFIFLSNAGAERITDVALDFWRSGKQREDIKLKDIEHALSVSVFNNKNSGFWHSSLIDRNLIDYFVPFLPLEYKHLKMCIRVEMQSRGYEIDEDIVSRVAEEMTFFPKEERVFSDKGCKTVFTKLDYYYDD
Chain of Streptavidin (Streptomyces avidinii) (P22629 whole entry, looked up): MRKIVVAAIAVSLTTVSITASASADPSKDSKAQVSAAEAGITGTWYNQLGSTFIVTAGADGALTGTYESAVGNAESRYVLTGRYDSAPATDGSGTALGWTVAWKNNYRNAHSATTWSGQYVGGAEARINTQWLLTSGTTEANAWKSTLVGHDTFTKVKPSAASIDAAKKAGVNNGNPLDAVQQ

| SMILES | composite z-score [1] | composite z-score [2] | composite z-score [3] | composite z-score [4] | composite z-score [5] | composite z-score [6] | z-score [7] | composite z-score [8] | composite z-score [9] | z-score [10] | composite z-score [11] | z-score [12] | z-score [13] | z-score [14] | z-score [15] | composite z-score [16] | composite z-score [17] | composite z-score [18] | composite z-score [19] | composite z-score [20] |
| --- | --- | --- | --- | --- | --- | --- | --- | --- | --- | --- | --- | --- | --- | --- | --- | --- | --- | --- | --- | --- |
| CC(CCN1CCCc2nc(C)c(C)cc21)=NOC[C@@H](O)COCc1ccco1 | 0.215 | -2.13 | 2.27 | -2.04 | 1.55 | 2.19 | 0.694 | 1.86 | -0.949 | -1.59 (inactive) | 0.516 | -0.244 (inactive) | -0.837 (inactive) | -0.0638 (inactive) | -0.175 (inactive) | 0.0849 | 1.26 | 4.39 | 4.29 | 2.5 |
| CCOC(=O)CCN1C(=O)[C@H]2[C@H]3[C@H](O)[C@H](O)CC(=NNC(=O)OCc4ccccc4)[C@H]3CC[C@H]2C1=O | -0.954 | -0.746 | -0.355 | -0.714 | 0.44 | 0.386 | -0.674 | 0.742 | -0.547 | 0.292 (inactive) | 0.126 | -1.31 (inactive) | -0.326 (inactive) | 1.07 (inactive) | -0.253 (inactive) | -0.362 | -0.0781 | 1.95 | 2.44 | 0.968 |
| COC(=O)[C@H](C)NC(=O)CC=C[C@@H](C)[C@@H]1C=C[C@H](O)[C@@H](CO)O1 | 0.0816 | 0.228 | -0.118 | -0.0588 | 1.14 | 1 | -0.142 | 1.39 | -0.28 | 0.374 (inactive) | 0.355 | 0.301 (inactive) | 1 (inactive) | -0.434 (inactive) | 0.222 (inactive) | 0.116 | -0.0918 | 0.945 | 0.394 | 1.39 |
| CC(=O)OC[C@H]1O[C@H](CC=NOCC[C@@H]2C=C[C@H](OC(C)=O)[C@@H](COC(C)=O)O2)C=C[C@@H]1OC(C)=O | 1.77 | 0.642 | -0.216 | -0.305 | 0.447 | 1.02 | -0.6 | 1.29 | -0.111 | 0.966 (inactive) | 0.288 | 0.366 (inactive) | -0.358 (inactive) | 0.848 (inactive) | 1.4 (inactive) | 0.162 | -0.0471 | 1.06 | 1.05 | 0.654 |
| CC(=O)OC[C@H]1O[C@H](CC=NO[C@@H](C)c2cc(-c3c(C)cc(C)cc3C)no2)C=C[C@@H]1OC(C)=O | 1.81 | -0.375 | -0.206 | 0.318 | 0.0047 | 0.323 | -0.921 | -0.0273 | 0.229 | 0.644 (inactive) | -0.184 | 0.125 (inactive) | -0.176 (inactive) | 0.173 (inactive) | 0.481 (inactive) | 0.897 | -0.175 | 0.213 | -0.31 | 0.0602 |
| CON=C1c2cc(OC)ccc2O[C@H](c2cccc(OC)c2)[C@H]1O | 0.293 | 0.416 | 0.197 | 0.273 | 0.587 | 0.675 | 0.314 | 0.6 | 0.208 | -2.9 (inactive) | -0.038 | -3.45 (inactive) | -0.243 (inactive) | -0.0731 (inactive) | -0.206 (inactive) | 0.431 | -0.016 | 0.195 | 0.517 | 0.755 |
| CC(CCN1CCCCc2nc(C)c(C)cc21)=NO[C@H](C)c1cn([C@@H]2COC[C@H]2O)nn1 | 0.968 | 0.12 | 0.422 | 0.41 | 1.26 | 1.33 | -0.624 | 1.38 | -0.0522 | 1.05 (inactive) | 0.229 | -0.216 (inactive) | 0.184 (inactive) | -0.482 (inactive) | -0.445 (inactive) | 1.12 | -0.0701 | 2.71 | 2.5 | 2.01 |

— PubChem BioAssay
